# Laboratory results: the supplement of paper PMC10849652
# The full data set covers some 8,800 targets. This sample favours those with a hit. About 0.5% of all pairs of compound and target were hits. A number with no mark means an inactive call.
# Legend:
# Assay in all cases: log2 fold change, soluble protein after heating vs DMSO (PISA); higher = thermal stabilisation; K562 lysate, 10 uM; active = over 0.2 and 3.5 SD of the protein, either way, in both replicates (recomputed)
# [1] = compound: CN1CC[C@H](c2c(O)cc(O)c3c(=O)cc(-c4ccccc4Cl)oc23)[C@H](O)C1 [alvocidib]
# Procedure, shortened: (§1)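 Log-two fold change in thermal stability relative to solvent controls is reported from duplicates. For each sample, crude K562 extract from dounce-homogenised pellets in PBS pH 7.4 with 1 mM MgCl2, at 1 mg/mL protein, was treated with 10 μM compound for 30 min. Aliquots heated for 3 min across 48°C-58°C were pooled, brought to 0.5% NP-40 at 4°C and cleared at 21,000xg for 90 min. The supernatant was quantified by TMTpro 16plex LC-MS/MS with channel sums equalised.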
# [2] = compound: CN1CCc2c(c3ccccc3n2Cc2ccc(C(=O)NO)cc2)C1 [Tubastatin A]
# Procedure, shortened: as §1
# [3] = compound: CNC(=O)C1=CC=CC=C1NC2=NC(=NC=C2Cl)NC3=C(C=C(C=C3)N4CCOCC4)OC
# Procedure, shortened: as §1
# [4] = compound: CNC(=O)c1ccc(Nc2ncc(C(F)(F)F)c(NCc3nccnc3N(C)S(C)(=O)=O)n2)cc1 [defactinib]
# Procedure, shortened: as §1
# [5] = compound: CNc1nc(-c2ccc3c(N)n[nH]c3c2)cc(N2C[C@@H](C(=O)NC3CCCCC3)CC[C@H]2C)n1
# Procedure, shortened: as §1
# [6] = compound: COC(=O)N[C@@H](C)CNc1nccc(-c2cn(C(C)C)nc2-c2cc(Cl)cc(NS(C)(=O)=O)c2F)n1 [encorafenib]
# Procedure, shortened: as §1
# [7] = compound: COC(=O)[C@H](CCSC)NC(=O)C1=C(C=C(C=C1)NC[C@H](CS)N)C2=CC=CC=C2
# Procedure, shortened: as §1
# [8] = compound: COc1cc(Nc2ncc3c(n2)-c2ccc(Cl)cc2C(c2c(F)cccc2OC)=NC3)ccc1C(=O)O [alisertib]
# Procedure, shortened: as §1
# [9] = compound: COc1cc2nc(-c3cc(F)ccc3O)nc(N[C@@H]3CNC[C@H]3C(C)(C)O)c2cc1OC
# Procedure, shortened: as §1
# [10] = compound: COc1cc2ncnc(Nc3ccc(F)c(Cl)c3)c2cc1OCCCN1CCOCC1 [gefitinib]
# Procedure, shortened: as §1
# [11] = compound: CS(=O)(=O)CCNCc1ccc(-c2ccc3ncnc(Nc4ccc(OCc5cccc(F)c5)c(Cl)c4)c3c2)o1 [lapatinib]
# Procedure, shortened: as §1
# [12] = compound: CS(=O)(=O)N1CCN(Cc2cc3nc(-c4cccc5[nH]ncc45)nc(N4CCOCC4)c3s2)CC1 [pictilisib]
# Procedure, shortened: as §1
# [13] = compound: C[C@@H](Oc1cc(-c2cnn(C3CCNCC3)c2)cnc1N)c1c(Cl)ccc(F)c1Cl [crizotinib]
# Procedure, shortened: as §1
# [14] = compound: C[C@H](C1=CC=C(C=C1)C(=O)NC2=C3C=CNC3=NC=C2)N
# Procedure, shortened: as §1
# [15] = compound: C[C@H](Nc1ncnc2nc[nH]c12)c1cc2cccc(Cl)c2c(=O)n1-c1ccccc1 [duvelisib]
# Procedure, shortened: as §1
# [16] = compound: Cc1cc(Nc2cc(CN3CCOCC3)c3nc(C)c(Cc4ccc(Cl)cc4F)n3n2)n[nH]1 [gandotinib]
# Procedure, shortened: as §1
# [17] = compound: Cc1cc(Nc2cc(N3CCN(C)CC3)nc(Sc3ccc(NC(=O)C4CC4)cc3)n2)n[nH]1 [tozasertib]
# Procedure, shortened: as §1
# [18] = compound: Cc1ccc(-n2nc(C(C)(C)C)cc2NC(=O)Nc2ccc(OCCN3CCOCC3)c3ccccc23)cc1 [doramapimod]
# Procedure, shortened: as §1
# [19] = compound: Cc1ccc(NC(=O)c2ccc(CN3CC[C@H](N(C)C)C3)c(C(F)(F)F)c2)cc1Nc1nccc(-c2cncnc2)n1 [bafetinib]
# Procedure, shortened: as §1
# [20] = compound: Cc1cccc(CC(=O)N2CCc3c2ccc(-c2cn(C)c4ncnc(N)c24)c3F)n1
# Procedure, shortened: as §1
# Sequence of UniProt Q9UBW7 (Q9UBW7 whole entry, looked up): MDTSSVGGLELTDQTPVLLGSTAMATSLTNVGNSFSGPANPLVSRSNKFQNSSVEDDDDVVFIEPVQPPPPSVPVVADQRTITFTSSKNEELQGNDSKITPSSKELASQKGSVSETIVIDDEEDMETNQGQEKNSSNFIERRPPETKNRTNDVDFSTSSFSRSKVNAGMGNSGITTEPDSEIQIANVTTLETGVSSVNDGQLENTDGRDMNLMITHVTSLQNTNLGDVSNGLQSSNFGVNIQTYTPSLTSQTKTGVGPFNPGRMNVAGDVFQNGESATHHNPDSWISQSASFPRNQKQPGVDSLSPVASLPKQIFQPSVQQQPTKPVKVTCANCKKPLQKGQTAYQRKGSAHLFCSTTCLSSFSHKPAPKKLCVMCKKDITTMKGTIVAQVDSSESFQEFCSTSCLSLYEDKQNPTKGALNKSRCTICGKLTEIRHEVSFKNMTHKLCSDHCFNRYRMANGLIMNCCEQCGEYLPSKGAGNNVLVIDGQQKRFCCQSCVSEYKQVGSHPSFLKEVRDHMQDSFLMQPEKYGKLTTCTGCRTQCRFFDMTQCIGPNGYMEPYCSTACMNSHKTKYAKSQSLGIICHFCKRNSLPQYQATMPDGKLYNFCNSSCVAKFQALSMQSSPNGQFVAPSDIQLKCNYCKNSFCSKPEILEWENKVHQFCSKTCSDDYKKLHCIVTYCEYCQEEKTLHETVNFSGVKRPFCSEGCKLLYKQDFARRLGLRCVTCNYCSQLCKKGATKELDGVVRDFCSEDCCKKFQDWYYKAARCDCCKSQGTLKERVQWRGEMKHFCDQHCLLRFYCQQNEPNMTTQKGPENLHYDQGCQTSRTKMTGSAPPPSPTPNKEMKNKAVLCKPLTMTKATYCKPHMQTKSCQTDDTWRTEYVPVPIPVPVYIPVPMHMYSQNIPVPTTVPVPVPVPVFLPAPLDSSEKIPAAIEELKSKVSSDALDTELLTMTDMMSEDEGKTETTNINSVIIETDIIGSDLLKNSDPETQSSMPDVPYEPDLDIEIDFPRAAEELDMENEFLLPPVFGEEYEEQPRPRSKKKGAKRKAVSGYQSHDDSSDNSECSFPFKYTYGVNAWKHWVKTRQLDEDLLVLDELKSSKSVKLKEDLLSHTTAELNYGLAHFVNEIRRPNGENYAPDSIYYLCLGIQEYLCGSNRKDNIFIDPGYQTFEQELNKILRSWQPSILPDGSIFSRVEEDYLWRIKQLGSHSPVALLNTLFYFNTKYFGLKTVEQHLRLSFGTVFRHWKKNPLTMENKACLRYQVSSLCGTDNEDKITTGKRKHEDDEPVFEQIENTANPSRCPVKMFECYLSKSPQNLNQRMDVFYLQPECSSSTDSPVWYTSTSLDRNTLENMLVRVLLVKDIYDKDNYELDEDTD
# Sequence of UniProt Q70CQ2 (Q70CQ2 whole entry, looked up): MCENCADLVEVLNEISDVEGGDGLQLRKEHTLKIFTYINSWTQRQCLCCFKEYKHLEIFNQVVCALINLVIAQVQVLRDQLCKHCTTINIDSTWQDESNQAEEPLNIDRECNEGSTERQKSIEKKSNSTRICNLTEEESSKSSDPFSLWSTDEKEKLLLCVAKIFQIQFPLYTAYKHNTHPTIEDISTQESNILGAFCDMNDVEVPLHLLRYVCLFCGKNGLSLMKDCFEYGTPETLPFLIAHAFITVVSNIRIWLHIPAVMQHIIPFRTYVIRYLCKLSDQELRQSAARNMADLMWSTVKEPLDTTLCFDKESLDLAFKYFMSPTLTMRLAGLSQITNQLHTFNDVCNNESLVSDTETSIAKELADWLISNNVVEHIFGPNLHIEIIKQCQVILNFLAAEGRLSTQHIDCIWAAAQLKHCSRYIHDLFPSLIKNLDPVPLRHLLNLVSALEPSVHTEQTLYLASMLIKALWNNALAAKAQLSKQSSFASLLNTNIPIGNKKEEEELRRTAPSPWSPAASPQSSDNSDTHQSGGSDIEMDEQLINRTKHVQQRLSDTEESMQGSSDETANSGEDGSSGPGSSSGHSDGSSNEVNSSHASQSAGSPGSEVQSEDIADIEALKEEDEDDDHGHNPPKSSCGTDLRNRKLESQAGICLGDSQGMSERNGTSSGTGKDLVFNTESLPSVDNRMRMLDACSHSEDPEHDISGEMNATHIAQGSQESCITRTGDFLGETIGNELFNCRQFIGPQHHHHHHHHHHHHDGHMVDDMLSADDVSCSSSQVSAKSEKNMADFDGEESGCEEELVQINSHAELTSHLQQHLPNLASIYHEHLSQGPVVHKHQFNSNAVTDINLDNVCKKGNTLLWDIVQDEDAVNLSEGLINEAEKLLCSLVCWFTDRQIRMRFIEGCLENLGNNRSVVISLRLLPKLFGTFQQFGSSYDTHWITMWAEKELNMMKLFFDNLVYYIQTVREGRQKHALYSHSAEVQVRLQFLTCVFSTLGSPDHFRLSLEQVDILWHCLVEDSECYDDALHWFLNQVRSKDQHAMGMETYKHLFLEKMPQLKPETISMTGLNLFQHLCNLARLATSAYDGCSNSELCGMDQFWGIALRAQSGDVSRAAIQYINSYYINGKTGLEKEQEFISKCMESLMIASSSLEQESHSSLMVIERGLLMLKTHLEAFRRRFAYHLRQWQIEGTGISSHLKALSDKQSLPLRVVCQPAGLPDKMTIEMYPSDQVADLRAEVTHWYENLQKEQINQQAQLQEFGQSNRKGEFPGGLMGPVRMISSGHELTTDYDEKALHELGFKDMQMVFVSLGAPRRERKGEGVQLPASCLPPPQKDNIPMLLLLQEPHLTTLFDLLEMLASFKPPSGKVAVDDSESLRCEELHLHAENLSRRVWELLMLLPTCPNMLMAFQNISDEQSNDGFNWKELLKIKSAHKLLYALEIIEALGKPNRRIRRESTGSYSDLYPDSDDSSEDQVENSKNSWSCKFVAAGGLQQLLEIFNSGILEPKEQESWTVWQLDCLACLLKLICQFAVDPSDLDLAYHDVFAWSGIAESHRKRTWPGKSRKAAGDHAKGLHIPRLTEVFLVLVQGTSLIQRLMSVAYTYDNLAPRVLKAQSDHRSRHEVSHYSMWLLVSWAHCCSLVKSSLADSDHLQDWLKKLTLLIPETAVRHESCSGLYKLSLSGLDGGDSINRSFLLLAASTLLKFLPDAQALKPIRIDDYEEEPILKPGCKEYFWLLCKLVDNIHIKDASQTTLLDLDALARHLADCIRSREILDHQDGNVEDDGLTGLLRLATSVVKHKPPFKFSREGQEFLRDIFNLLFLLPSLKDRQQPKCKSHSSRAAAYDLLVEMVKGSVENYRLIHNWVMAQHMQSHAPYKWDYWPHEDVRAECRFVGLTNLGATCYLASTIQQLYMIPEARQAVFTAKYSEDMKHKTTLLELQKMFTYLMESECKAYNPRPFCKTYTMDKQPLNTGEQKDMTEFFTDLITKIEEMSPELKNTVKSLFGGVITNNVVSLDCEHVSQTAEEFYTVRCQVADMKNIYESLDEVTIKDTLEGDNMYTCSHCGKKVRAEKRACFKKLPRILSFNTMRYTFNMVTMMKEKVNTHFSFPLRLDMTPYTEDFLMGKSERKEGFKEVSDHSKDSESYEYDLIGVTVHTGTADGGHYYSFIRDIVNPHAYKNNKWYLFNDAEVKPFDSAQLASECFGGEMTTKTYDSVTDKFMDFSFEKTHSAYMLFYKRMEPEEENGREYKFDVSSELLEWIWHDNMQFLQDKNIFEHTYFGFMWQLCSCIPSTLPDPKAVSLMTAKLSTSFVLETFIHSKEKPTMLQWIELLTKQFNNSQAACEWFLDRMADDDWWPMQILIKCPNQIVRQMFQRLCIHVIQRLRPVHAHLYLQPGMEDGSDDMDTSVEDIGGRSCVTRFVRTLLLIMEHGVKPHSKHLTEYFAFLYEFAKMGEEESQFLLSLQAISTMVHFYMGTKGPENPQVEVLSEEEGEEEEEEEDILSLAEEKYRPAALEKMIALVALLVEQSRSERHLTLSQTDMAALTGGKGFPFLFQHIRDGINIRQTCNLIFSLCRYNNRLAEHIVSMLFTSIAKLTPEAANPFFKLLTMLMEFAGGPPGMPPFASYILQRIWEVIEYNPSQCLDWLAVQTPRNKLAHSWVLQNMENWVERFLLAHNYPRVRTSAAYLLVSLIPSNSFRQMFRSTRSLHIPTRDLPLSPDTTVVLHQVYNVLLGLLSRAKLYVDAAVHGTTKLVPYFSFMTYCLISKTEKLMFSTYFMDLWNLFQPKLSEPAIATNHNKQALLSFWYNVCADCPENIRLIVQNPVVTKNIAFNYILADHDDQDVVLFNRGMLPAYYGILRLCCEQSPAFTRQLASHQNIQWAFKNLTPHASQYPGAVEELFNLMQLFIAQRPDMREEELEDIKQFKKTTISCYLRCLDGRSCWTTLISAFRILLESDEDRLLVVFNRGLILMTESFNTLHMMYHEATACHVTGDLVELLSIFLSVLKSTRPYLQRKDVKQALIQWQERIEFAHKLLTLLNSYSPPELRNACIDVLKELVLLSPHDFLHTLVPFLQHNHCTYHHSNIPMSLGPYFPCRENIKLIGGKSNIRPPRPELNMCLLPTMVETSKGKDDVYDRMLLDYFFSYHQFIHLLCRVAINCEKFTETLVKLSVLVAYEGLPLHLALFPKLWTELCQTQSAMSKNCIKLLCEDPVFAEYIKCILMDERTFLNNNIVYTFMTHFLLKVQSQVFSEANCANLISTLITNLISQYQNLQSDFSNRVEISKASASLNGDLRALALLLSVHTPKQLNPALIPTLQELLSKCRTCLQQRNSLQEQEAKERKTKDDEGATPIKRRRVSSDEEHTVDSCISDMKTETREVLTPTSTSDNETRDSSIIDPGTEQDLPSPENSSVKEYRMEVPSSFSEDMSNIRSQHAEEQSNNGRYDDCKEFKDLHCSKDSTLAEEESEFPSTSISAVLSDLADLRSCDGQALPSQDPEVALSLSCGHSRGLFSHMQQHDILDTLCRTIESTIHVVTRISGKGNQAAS
# Sequence of UniProt O95619 (O95619 whole entry, looked up): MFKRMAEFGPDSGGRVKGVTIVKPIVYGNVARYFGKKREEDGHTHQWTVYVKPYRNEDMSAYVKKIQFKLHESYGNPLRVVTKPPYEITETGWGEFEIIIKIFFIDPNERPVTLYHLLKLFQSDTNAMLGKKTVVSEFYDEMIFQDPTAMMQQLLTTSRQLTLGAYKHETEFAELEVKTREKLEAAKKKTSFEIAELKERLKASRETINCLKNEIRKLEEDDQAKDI
Target,log2 fold change [1],log2 fold change [2],log2 fold change [3],log2 fold change [4],log2 fold change [5],log2 fold change [6],log2 fold change [7],log2 fold change [8],log2 fold change [9],log2 fold change [10],log2 fold change [11],log2 fold change [12],log2 fold change [13],log2 fold change [14],log2 fold change [15],log2 fold change [16],log2 fold change [17],log2 fold change [18],log2 fold change [19],log2 fold change [20]
YRDC (UniProt Q86U90),0.015,-0.006,0.044,-0.023,0.043,0.003,-0.1,-0.014,-0.004,-0.001,-0.028,-0.038,-0.047,-0.039,0.018,0.055,0.027,0.035,0.022,0.01
ZMYM2 (UniProt Q9UBW7),0.076,-0.155,0.003,0.121,-0.021,-0.214,-0.018,-0.077,0.087,0.06,0.028,-0.147,-0.079,0.098,0.028,-0.329,0.046,0.041,-0.024,-0.084
UNC13D (UniProt Q70J99),0.015,-0.117,0.014,0.026,-0.035,0.059,0.054,-0.005,0.001,-0.034,-0.032,-0.032,-0.038,0.029,-0.039,-0.089,-0.015,0.009,-0.066,0.002
USP48 isoform 8 (UniProt Q86UV5),0.006,-0.119,0.019,-0.012,0.011,-0.003,0.14,-0.016,0.003,-0.018,-0.01,-0.001,-0.022,-0.006,-0.001,-0.044,0.008,0.024,-0.027,0.034
WDR62 isoform 4 (UniProt O43379),0.018,-0.132,0.012,-0.007,0.048,0.054,-0.01,0.005,0.052,0.013,-0.025,0.028,-0.048,-0.021,0.006,-0.032,0.034,0.038,-0.05,0.08
USP34 (UniProt Q70CQ2),0.035,-0.045,0.009,0.006,-0.014,0.033,0.09,0,0.017,0.013,-0.002,-0.008,-0.094,0.03,0.004,-0.122,0.011,0.01,-0.041,0.018
YEATS4 (UniProt O95619),0.105,0.004,0.012,0.007,-0.054,-0.004,-0.062,0.315 (active),-0.008,-0.064,0.023,0.026,0.02,0.609 (active),-0.015,-0.126,-0.006,0.064,-0.033,-0.083
USP16 (UniProt Q9Y5T5),0.004,-0.118,-0.011,0.035,0.008,0.059,0.081,-0.011,-0.003,-0.013,0.003,-0.049,-0.018,0.003,0.049,-0.039,0.006,-0.017,-0.037,0.035
XPNPEP1 isoform 3 (UniProt Q9NQW7),-0.018,0.011,0.029,-0.001,-0.045,0.001,0.613 (active),-0.002,0.002,0.002,-0.017,-0.02,-0.008,0.001,0.049,0.002,-0.024,-0.003,-0.021,0.018
UTP3 (UniProt Q9NQZ2),0.04,-0.022,-0.047,0.151,0.089,0.05,0.005,-0.042,-0.002,-0.017,0.002,-0.031,-0.094,-0.008,0.031,-0.007,-0.027,0.066,-0.061,0.029
YLPM1 (UniProt P49750),0.061,-0.041,0.01,0.041,0.131,0.049,-0.09,-0.033,0,-0.086,0.031,-0.019,0.064,0.147,0.009,-0.067,0.017,-0.042,-0.09,-0.054
USP8 (UniProt P40818),0.023,-0.018,0.014,0.02,0.005,0.004,0.102,-0.011,0.002,0.015,-0.011,-0.048,-0.009,0.002,-0.023,-0.077,-0.013,0.001,-0.026,0.017
WDHD1 (UniProt O75717),0.042,-0.073,0.004,-0.002,-0.011,-0.019,0.098,-0.016,-0.003,0.015,-0.017,-0.025,-0.035,0.077,0.007,-0.082,-0.043,0.011,0.023,-0.037
XPO6 (UniProt Q96QU8),-0.058,-0.09,-0.048,-0.025,-0.05,-0.006,0.021,0.036,0.031,0.067,-0.012,-0.069,-0.086,-0.158,0.06,0.005,0.072,0.034,-0.105,0.175
YTHDC2 (UniProt Q9H6S0),0.05,-0.084,0.038,0.048,-0.008,0.04,0.05,-0.026,-0.029,-0.004,-0.029,-0.007,-0.042,0.023,0.032,-0.013,-0.03,0.007,-0.022,-0.066
VAV3 isoform 4 (UniProt Q9UKW4),-0.305,-0.202,0.032,-0.295,0.053,0,0.049,-0.004,0.054,0.036,-0.167,-0.057,-0.217,-0.655 (active),-0.008,0.135,-0.093,0.325,0.023,0.242
